Laboratory results reported in PubChem BioAssay AID720706 (Broad Institute, 2013).
Among all 350,000 compounds or so, about 5,500 (1.6%) were called active.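 How the source made its calls: active means significant combined selectivity score with lowered wild-type GFP, culture density cut under 30%, mutant RFP and density less affected; inactive means any of these conditions unmet.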 Many of the other results were omitted from the sample, so actives are more common in it than they were.

Experiment: reduced GFP signal of wild-type E. coli, primary screen, bacterial rRNA inhibitor project, GFP/RFP fluorescence, OD600, single point (AID 720706)
Conditions: E. coli WT GFP vs humanized-ribosome RFP mutants, 24 h; GFP signal change (wild-type ribosome): stronger effect = lower value, DMSO median 0, no signal -100; OD600 change: measured here: OD600 growth, DMSO median 0, no signal -100; RFP signal change: measured here: RFP humanized mutant strains, DMSO median 0, no signal -100, concentration not given here
In the case of `O=C(Nc1cccc(Cl)c1)N1C[C@@H]2[C@H](c3ccccc31)[C@H](CO)N2C(=O)C1CC1`, the GFP signal change (wild-type ribosome) is reported as -55.8% (inactive), the OD600 change is reported as -75.7% and the RFP signal change is reported as -10.1%. For `CCS(=O)(=O)N1Cc2cc(C(=O)N(C)C)nc(-c3cccc(-c4ccc(C#N)cc4)c3)c2[C@H]1CCO`, the GFP signal change (wild-type ribosome) was 1.6% (inactive), the OD600 change was -8.16% and the RFP signal change was 0.491%. With `COc1cccc(NS(=O)(=O)c2ccc(-c3coc(C)n3)cc2)c1` the GFP signal change (wild-type ribosome) was -28.4% (active), the OD600 change was -10.5% and the RFP signal change was 9.54%. With `COc1cccc(S(=O)(=O)N2CCCCN3[C@H](CO)[C@H](c4ccc(C#CC5CC5)cc4)[C@H]3C2)c1` the GFP signal change (wild-type ribosome) was -57.8% (inactive), the OD600 change was -71% and the RFP signal change was -6.51%. With `COc1ccc(OC)c(-c2csc(NC(=O)C3=NNC(=O)CC3)n2)c1` the GFP signal change (wild-type ribosome) was -21.6% (inactive), the OD600 change was -29.6% and the RFP signal change was -5.17%. With `Cc1nc2ccc(NC(=O)c3cccc(S(=O)(=O)N4CCOCC4)c3)cc2s1` the GFP signal change (wild-type ribosome) was -8.91% (inactive), the OD600 change was -4.27% and the RFP signal change was -0.693%. With `Cc1cc(NC(=O)Nc2ccc(Cl)cc2)n(-c2ccccc2)n1` the GFP signal change (wild-type ribosome) was -29.1% (inactive), the OD600 change was -32.4% and the RFP signal change was 2.41%. In the case of `O=C(C1CCC1)N1CC2(C1)[C@H](c1ccccc1)[C@H](CO)N2Cc1nccs1`, the GFP signal change (wild-type ribosome) is reported as 2.78% (inactive), the OD600 change is reported as 3.6% and the RFP signal change is reported as -2.04%. In the case of `COC(=O)c1ccc(/C=C2/C(=O)Oc3ccccc32)cc1`, the GFP signal change (wild-type ribosome) is reported as 5.01% (inactive), the OD600 change is reported as 8.63% and the RFP signal change is reported as -1.53%. In the case of `CC(C)(C)OC(=O)N1CCC(NC(=O)c2[nH]cnc2C(=O)N[C@@H](Cc2ccccc2)C(=O)OCc2ccccc2)CC1`, the GFP signal change (wild-type ribosome) is reported as 12.4% (inactive), the OD600 change is reported as -1.46% and the RFP signal change is reported as 0.755%. With `CN(O)C(=S)c1ccccc1` the GFP signal change (wild-type ribosome) was -58% (inactive), the OD600 change was -75.2% and the RFP signal change was -15%. In the case of `CCCNC(=O)N1[C@H](CO)[C@@H]2c3ccccc3N(C(=O)C3CC3)C[C@@H]21`, the GFP signal change (wild-type ribosome) is reported as 6.32% (inactive), the OD600 change is reported as 5.65% and the RFP signal change is reported as 0.0995%. In the case of `COc1cc(C(=O)NCc2cc3cc(Cl)ccc3n2C)cc(OC)c1OC`, the GFP signal change (wild-type ribosome) is reported as 4.54% (inactive), the OD600 change is reported as 12% and the RFP signal change is reported as 5.4%. With `CC(CNC(=O)Cn1cnc2c(OCc3ccccc3)ncnc21)c1ccccc1` (configuration not stated) the GFP signal change (wild-type ribosome) was 8.65% (inactive), the OD600 change was 14.8% and the RFP signal change was 2.69%. With `Cc1ccc2sc(NNC(=O)c3ccc4c(c3)OCCO4)nc2c1C` the GFP signal change (wild-type ribosome) was -7.09% (inactive), the OD600 change was -13.5% and the RFP signal change was 7.46%. With `COc1cccc(-c2ccc3c(c2)[C@@H]2[C@@H](CCN2C(=O)CN2CCOCC2)[C@H](CO)N3)c1` the GFP signal change (wild-type ribosome) was -1.73% (inactive), the OD600 change was 12.1% and the RFP signal change was -1.6%. In the case of `CC(C)NC(=O)Nc1ccc2c(c1)C(=O)N([C@@H](C)CO)C[C@@H](C)[C@H](CN(C)C)OCCCC[C@H](C)O2`, the GFP signal change (wild-type ribosome) is reported as 4.43% (inactive), the OD600 change is reported as 12.9% and the RFP signal change is reported as -2.38%. For `CCc1ccccc1NC(=O)CN(C)C(=O)c1cc(C2CC2)nn1-c1ccccc1`, the GFP signal change (wild-type ribosome) was -2.02% (inactive), the OD600 change was -16.5% and the RFP signal change was 3.78%. In the case of `S=C(NNC(=S)NC1CC2C=CC1C2)NC1CC2C=CC1C2` (configuration not stated), the GFP signal change (wild-type ribosome) is reported as -47.5% (active), the OD600 change is reported as -15.1% and the RFP signal change is reported as -13.4%. With `O=S1(=O)c2ccc(Br)cc2-n2nncc2CN1Cc1cccc(Cl)c1` the GFP signal change (wild-type ribosome) was -5.88% (inactive), the OD600 change was -16.9% and the RFP signal change was -5.12%. With `CCC(=O)N(C)C[C@@H]1Oc2cc(C#CCOC)ccc2S(=O)(=O)N([C@@H](C)CO)C[C@@H]1C` the GFP signal change (wild-type ribosome) was 2.66% (inactive), the OD600 change was 5.66% and the RFP signal change was -0.769%. With `COc1ccc2c3c(n(C)c2c1)[C@@H](CO)N(C(=O)c1cccnc1)CC31CCN(C(=O)c2cccnc2)CC1` the GFP signal change (wild-type ribosome) was 2.76% (inactive), the OD600 change was 15.2% and the RFP signal change was -2.73%. For `COc1cccc(CNC(=O)[C@@H]2[C@@H](CO)[C@@H]3Cn4c(ccc(-c5ccncc5)c4=O)[C@H]2N3C(C)=O)c1`, the GFP signal change (wild-type ribosome) was 2.73% (inactive), the OD600 change was -2.66% and the RFP signal change was -0.658%. With `CCn1c(NC(=O)c2nn(C)cc2Br)nc2ccccc21` the GFP signal change (wild-type ribosome) was -17.8% (active), the OD600 change was -7.54% and the RFP signal change was 6.47%. With `CC[C@@H]1CC=CC[C@H](C)Oc2ccccc2C(=O)N(C)[C@H](Cc2ccccc2)C(=O)N1` (mixture of isomers) the GFP signal change (wild-type ribosome) was -6.42% (inactive), the OD600 change was -18.3% and the RFP signal change was -6.01%. For `CC[C@]1(C(=O)OC)[C@H]2C(=O)N(Cc3ccccc3)C(=O)[C@H]2[C@H]2CN=C(SCc3ccc(C#N)cc3)N21`, the GFP signal change (wild-type ribosome) was -22.2% (active), the OD600 change was -6.29% and the RFP signal change was 8.89%. With `COc1ccc2c3c(n(C)c2c1)[C@H](CO)NCC31CN(Cc2cc(F)ccc2F)C1` the GFP signal change (wild-type ribosome) was -2.04% (inactive), the OD600 change was 1.28% and the RFP signal change was 1.51%. In the case of `CN(C)C(=O)[C@H]1[C@H](CO)[C@H]2Cn3c(ccc(-c4ccc(F)cc4)c3=O)[C@H]2N1C(=O)c1ccccn1`, the GFP signal change (wild-type ribosome) is reported as 3.15% (inactive), the OD600 change is reported as 9.51% and the RFP signal change is reported as 0.335%. In the case of `O=C(NCc1nnc(SCC(=O)N2CCCCCC2)o1)c1ccc(F)cc1`, the GFP signal change (wild-type ribosome) is reported as 3.73% (inactive), the OD600 change is reported as 9.68% and the RFP signal change is reported as 2.77%.
